This is a sample that favours compounds with a hit; in the whole collection about 21% have one here.
Pf growth 48h: inhibits P. falciparum growth in the first generation, 48 h; Potency, µM (titrated, usually from 28.7 µM), for inactives: top-dose activity change, negative = inhibition, hits mostly inhibitors; AID 504832; 310,000 compounds, 5.9% hits; P. falciparum luciferase growth in erythrocytes, 48 h; note: potency is the fitted concentration of half-maximal effect; % is set by controls: 0 for no effect and ±100 for the full control effect
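Growth was read as firefly luciferase luminescence after a 48 h, 37 C, 5% CO2 exposure of compounds to reporter-bearing P. falciparum cultures (0.1% parasitemia, 2% hematocrit final) in Albumax-supplemented RPMI 1640.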
Shiga toxin inh: inhibitors of Shiga toxin in Vero cells; inhibition, % at 38.7 µM; Vero cells, Shiga toxin protein synthesis inhibition reporter; 290,000 compounds, 9.2% hits; AID 2315; in the data active = inhibition mostly above about 28%, no sharp cut-off; inactive = mostly below about 43%; note: 0% is about no effect
CHX counter: counter-screen hit for Shiga toxin inhibitors, cycloheximide; cell reporter, cycloheximide protein synthesis inhibition counterscreen; 300,000 compounds, 12% hits; max response, %; in the data active = max response mostly above about 13%, no sharp cut-off; inactive = mostly below about 14%; note: read at 38.3 µM for the half of the compounds with a filed dose; 0% is about no effect
Pf growth 96h: P. falciparum growth inhibition at 96 hours. 320,000 compounds, 6.9% hits. P. falciparum luciferase reporter growth, 96 h. Potency, µM (highest dose often 28.7 µM), for the others: at the top dose activity change, negative = inhibition, hits mostly inhibitors. AID 504834; note: potency is the fitted concentration of half-maximal effect; % is set by controls: 0 for no effect and ±100 for the full control effect
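Infected RBCs, 2% Hct / 0.05% parasitemia final; luciferase-reporter P. falciparum; cpd 96 h, 37 C, 5% CO2; luciferase detection reagent; luminescence.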
* = called active by the depositor; ? = inconclusive; nt = no result given; + = active, no number; [ ] = remark or other dose. Unless noted, calls come from the whole dose curve; as a rule, active = well fitted inhibition curve with a large enough effect; inconclusive = small, poorly fitted or top-dose-only effect, or another doubt; inactive = no such curve, though single readings can be large or run the other way.

SMILES	Pf growth 48h	Shiga toxin inh	CHX counter	Pf growth 96h
CCC(=O)N/C(=N/c1nc(C)cc(C)n1)Nc1ccccc1	11%	-12	5	11%
COC(=O)c1sc(N)c(C(=O)OC)c1CSc1nnnn1C	10µM*	-14	-6	9.3µM*
O=C(NCCN1CCCC1)c1ccc2c(c1)N(Cc1ccccc1)C(=O)c1ccccc1S2(=O)=O	8.3µM*	-7	6	29%
COc1ccc(NC(=O)COC(=O)Cc2c(F)cccc2Cl)cc1	-9%	33*	45*	13%
CCc1ccc(Oc2cc(C)nc(N)n2)cc1	191%	65*	26*	214%
O=C(OCc1nc2ccc(Cl)cc2n1CCO)c1ccc(O)cc1	3%	-9	-1	-2%
CN1CCc2c(sc3c2C(=O)NC(c2ccccc2)N3)C1 (stereo not drawn)	50%	+	20*	32%
COc1ccc(NC(=O)CS(=O)c2cccc(C(F)(F)F)c2)cc1 (stereo not drawn)	-9%	1	-2	0%
C[C@H]1O[C@@H](OC2CC[C@]3(C=O)[C@H]4CC[C@]5(C)[C@@H](C6=CC(=O)OC6)CC[C@]5(O)[C@@H]4CC[C@]3(O)C2)CC2OC(C)(C)OC21 (stereo partly drawn)	nt	-14	-7	?
O=C(CSC(=S)N1CCCC1)N1CCN(S(=O)(=O)c2cccc([N+](=O)[O-])c2)CC1	-19%	2	4	-7%
O=c1[nH]nc(SCc2ccccc2)n1C1CC2C=CC1C2 (stereo not drawn)	-8%	18	2	-8%
CCOC(=O)c1[nH]c2ccccc2c1NC(=O)c1ccc(S(=O)(=O)N(C)C)cc1	10µM*	-20	-4	10µM*
O=C(/C=C/Nc1ccccc1F)c1ccc(Br)cc1	246%	87*	61*	51%
CCC(=O)c1ccc(OCC(=O)OCC(=O)c2cc(C)n(C)c2C)cc1	?	-8	-3	13µM*
CCN(CC)S(=O)(=O)c1ccc(N2CCOCC2)c(NC(=O)CNCCc2ccccc2)c1	?	-5	0	?
COc1ccc(NS(=O)(=O)c2ccc(N3CCCC3)c(NC(=S)Nc3cccc(C)c3C)c2)cc1	?	-17	-1	?
CCS(=O)(=O)C1=NN2C(=N)/C(=C\c3ccc(OS(=O)(=O)c4ccccc4)cc3)C(=O)N=C2S1	6%	38	33*	?
O=C(NCCN1CCOCC1)c1ccc2c(c1)N(Cc1c(F)cccc1Cl)C(=O)c1ccccc1S2	13µM*	-19	-5	9.3µM*
CCN(CC)c1ccc(S(=O)(=O)N(CC)CC)cc1NC(=O)C1CCCC1	15µM*	7	1	?
CC1CCC(NC(=O)C(C)N2C(=O)C3CCCCC3C2=O)CC1 (stereo not drawn)	57%	nt	nt	20%
COc1ccc(-n2nnnc2SCC(=O)c2ccc3c(c2)OCCO3)c(OC)c1	-7%	25	-2	37%
O=C(COc1ccc(Cl)cc1)N(Cc1ccccc1)c1ccccn1	3%	6	15	?
O=C(O)CCc1nn2c3ccccc3nc2n(Cc2ccccc2)c1=O	16%	4	-3	?
O=C(NC(=S)NC(=O)c1ccccc1F)c1ccccc1F	45%	73*	40*	3%
CCc1ccc(/C=N/NC(=O)c2cc(-c3ccccc3OC)nc3ccccc23)s1	nt	-3	2	2.6µM*
SMILES	Pf growth 48h	Shiga toxin inh	CHX counter	Pf growth 96h
COc1ccc(NC(=O)c2cc(-c3ccccc3Cl)on2)cc1	?	130*	44*	?
Cc1nc2ccc(NS(=O)(=O)c3c(F)cc(F)cc3Br)cc2s1	-3%	nt	nt	-7%
CCCCCn1cnc2sc(-c3ccccc3)cc2c1=O	188%	61*	47*	99%
CCC1=NN(C(=O)c2ccccc2O)C(O)(c2ccccc2)C1 (stereo not drawn)	-14%	77*	31*	?
Cc1cc(C)cc(N(C(=O)c2csnn2)C(C(=O)NC(C)(C)C)c2cccnc2)c1 (stereo not drawn)	-21%	3	4	?
COC(=O)/C(=C/c1ccccc1)NC(=O)c1ccco1	-2%	-3	-3	-3%
Cc1ccc(/C=C2\OC(=O)c3ccccc32)cc1	4%	107*	53*	-3%
C[C@@]12C(=O)N(CCO)CC(=O)N1[C@H](/C=C/c1ccccc1)[C@@H]1C(=O)N(c3ccccc3)C(=O)[C@@H]12	0%	4	8	39%
CC(C)C[C@H](NC(=O)[C@@H]1CCCN1C(=O)[C@H](CO)NC(=O)[C@H](Cc1ccccc1)NC(=O)CNC(=O)[C@@H]1CCCN1C(=O)[C@@H]1CCCN1C(=O)[C@@H](N)CCCN=C(N)N)C(=O)O	nt	-3	-6	nt
O=C(NC1CCCCCC1)c1cc2ccccc2oc1=O	293%	43*	43*	133%
CCOc1ccc(-c2nn[nH]n2)cc1	30%	-8	7	1%
Cc1cccnc1NC(=O)c1cccc(S(=O)(=O)NCc2ccccc2)c1	?	nt	nt	1%
NNC(=S)NC1CCS(=O)(=O)C1 (stereo not drawn)	17%	-1	1	?
Cc1ccc(C(=O)N/N=C\c2cccs2)cn1	70%	82*	25*	17%
COc1ccc(NC(=O)Nc2nnc(Cc3ccc(F)cc3)s2)cc1	?	8	13	?
CC(C)(C)C1CCc2sc(C(=O)NNC(=O)CCl)cc2C1 (stereo not drawn)	?	109*	59*	?
COc1ccccc1CC(=O)Nc1ccc2[nH]ncc2c1	10µM*	-22	-2	-5%
Cc1cccn2c(=O)c3cc(C(=O)N4CCCCC4C)sc3nc12 (stereo not drawn)	-24%	nt	nt	-27%
Cc1cccc(OCC(=O)Nc2nnc(-c3ccco3)s2)c1	9%	-11	-1	5.2µM*
Cc1[nH]n(-c2cccc(Cl)c2)c(=O)c1C=NC12CN3CN(CN(C3)C1)C2	0%	-3	-1	42%
O=C(CN1C(=O)COc2ccccc21)NC1CCCC1	1%	-18	-6	16%
CCOC(=O)c1ccc(NC(=S)Nc2cccc(N)n2)cc1	?	81*	50*	-89%
O=C1Nc2cccnc2Sc2ccccc21	39%	30	3	?
CCCCNC(=O)c1ccc2c(c1)N(CC)C(=O)c1ccccc1S2(=O)=O	-20%	4	-3	1.5µM*
COc1cccc(CNC(=O)C2CCC(=O)N(CC3CCCCC3)C2)c1OC (stereo not drawn)	-7%	5	13	-19%

Source: PubChem BioAssay (National Center for Advancing Translational Sciences (NCATS))
